# Screening results: PubChem BioAssay, NMMLSC
# Most compounds without a hit are left out; they make up all but 2.4% or so of the library.
# FPR binder = human FPR ligand, with FPRL1 counter-screen; inhibition, % (concentration not given with the values); FPR-expressing cells, fluorescent ligand binding, flow cytometry; P21462; actives 0.74% (n = 24,000); AID 440;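 also: 0% = buffer wells and 100% = receptor blocker peptide wells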
# Target sequence (P21462 whole entry, looked up): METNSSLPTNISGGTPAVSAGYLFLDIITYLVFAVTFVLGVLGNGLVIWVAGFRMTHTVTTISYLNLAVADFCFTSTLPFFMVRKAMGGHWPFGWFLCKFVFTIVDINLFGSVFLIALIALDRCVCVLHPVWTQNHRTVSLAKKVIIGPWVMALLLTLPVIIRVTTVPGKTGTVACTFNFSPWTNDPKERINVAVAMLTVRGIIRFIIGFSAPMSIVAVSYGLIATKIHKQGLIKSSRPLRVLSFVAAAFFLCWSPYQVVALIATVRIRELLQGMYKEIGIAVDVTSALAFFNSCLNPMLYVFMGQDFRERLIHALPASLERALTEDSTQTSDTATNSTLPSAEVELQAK
# Jurkat autofluor = counter-screen for VLA-4 integrin: compound autofluorescence in Jurkat cells; actives 0.61% (n = 24,000); flow cytometry; stronger effect = higher value; 1 = vehicle-only cell background; fluorescence ratio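 (tested at 10 µM compound in the well)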;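 active = fluorescence ratio above 2.44, which is 1 plus 3 SD of all ratios; inconclusive = signal too bright to measure linearly, ratio around 10 or more; inactive = fluorescence ratio below 2.44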;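 also: green fluorescence of cells measured with 488 nm excitation and 530 nm emission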
# VLA-4 antagonist = inhibitors of LDV-FITC ligand binding to Mn2+-activated human VLA-4 integrin. P13612. Jurkat cells, LDV-FITC binding with Mn2+, flow cytometry; 100% = Mn2+-driven binding gain fully reversed. inhibition, % at 10 µM (by protocol). actives 0.2% (n = 24,000);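 active = inhibition above 50%; inconclusive = compound itself fluorescent, judged against control cell fluorescence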;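 also: 0% = Mn2+ stimulated cells lacking compound and 100% = ligand binding without Mn2+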
# VLA-4 agonist = allosterically activates the human VLA-4 integrin. Jurkat cells, LDV-FITC binding, flow cytometry. AID 528. 24,000 tested, under 10 active. activation, % at 10 µM (by protocol). P13612;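 active = fluorescent ligand binding to cells raised by more than 40% of the manganese-induced maximum; inconclusive = compound's own fluorescence above 85% of the ligand control signal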;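 also: 0% = ligand binding without compound and 100% = manganese-stimulated maximal binding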
# FPRL1 ligand = binds the human formylpeptide receptor-like-1 FPRL1; inhibition, % (test concentration not listed); actives 0.3% (n = 24,000); FPRL1-expressing cells, fluorescent ligand binding inhibition, flow cytometry; P25090;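 also: 0% = buffer alone and 100% = receptor blocker peptide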
# LNCaP diff act = LNCaP prostate cell differentiation activation | flow cytometry side scatter, 4 d | side scatter shift, % at 10 µM | actives 0.56% (n = 24,000) | AID 795;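 active = side scatter shift above 30%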;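 also: androgen-responsive LNCaP prostate cancer cells in charcoal-stripped serum medium; percent of cells past a gate set so DMSO wells show 10% shift; higher shift means more granular cells and more differentiation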
# * marks the source's active call; other numbers are inactive results; ? = inconclusive; / = not tested or not shown. Rule as the data show it, unless noted: active = inhibition above about 30%; inconclusive = no clear call, values can overlap the other calls; inactive = below that.
SMILES,FPR binder,Jurkat autofluor,VLA-4 antagonist,VLA-4 agonist,FPRL1 ligand,LNCaP diff act
Cc1nnc(SCc2nc3ccccc3s2)n1-c1ccccc1,-7,2.8*,?,?,-6,9
Cc1ccccc1-n1c(Cn2c(=O)sc3ccccc32)nnc1SCC(=O)NCC1CCCO1 (stereo not drawn),8,1,-45,0,8,4
COC(=O)c1ccc2c(c1)N(Cc1nc(-c3ccc(Cl)cc3)oc1C)C(=O)C1CCCN21 (stereo not drawn),0,1.1,15,6,-5,17
Cc1ccc(Nc2nc(C3CC3)cs2)cc1,34*,1.4,?,?,8,14
Cn1c(SCCN2CCCCC2)nnc1-c1ccccc1Br,0,0.98,0,-2,0,9
CCOc1ccc(C(CC(=O)O)NC(=O)C23CC4CC(CC(C4)C2)C3)cc1 (stereo not drawn),/,1,111*,-20,/,/
CN(C(=O)COC(=O)C1CCN(S(=O)(=O)c2cccs2)CC1)C1CCS(=O)(=O)C1 (stereo not drawn),-4,1.1,-19,6,0,7
CC(=O)C1=C(O)C(=O)N(Cc2cccnc2)C1c1ccccc1Cl (stereo not drawn),15,/,/,/,12,/
Cc1ccc(C2/C(=C(/O)c3ccc(Br)cc3)C(=O)C(=O)N2Cc2ccco2)o1 (stereo not drawn),31*,/,/,/,-2,/
CCN(C(=O)c1coc(=O)c2ccccc12)c1cc(OC)ccc1OC,0,1,?,?,-1,4
O=C(CN1CCOCC1)N1CCN(C(=O)CN2CCOCC2)CC1,1,0.96,-2,-5,-1,2
Cc1nc(SCC(=O)c2c[nH]c3ccccc23)n[nH]1,-3,3.4*,?,?,-5,9
CCC(=O)Nc1ccc(S(=O)(=O)N2CCc3ccccc3C2)cc1,6,1,-4,-5,2,5
Cc1nc2c(C#N)c(C)[nH]n2c(=O)c1Cc1ccccc1,32*,/,/,/,2,/
COc1ccc(-c2noc(CCC(=O)NCCCN3CCC(C)CC3)n2)cc1,-15,1,3,4,-7,2
CCOC(=O)NC(CC(=O)O)c1ccc(OCC)cc1 (stereo not drawn),4,1,28,-18,4,7
COc1ccccc1Cn1c(-c2ccco2)nc2nc3ccccc3nc21,5,2.6*,?,?,-9,8
OCc1nc2ccccc2n1CCCOc1ccccc1,2,1,-1,2,12,/
O=C(c1nc2n(n1)C(c1ccc(Cl)cc1)C=C(c1ccccc1)N2)N1CCOCC1 (stereo not drawn),-3,3.5*,?,?,-8,13
CCN(CC)CC(=O)Nc1ccc(-c2nc3cc(NC(=O)CN(CC)CC)ccc3o2)cc1,-1,1.1,-26,14,2,42*
CCOC(=O)c1cc2c(=O)n3ccccc3nc2n(CCCOC)c1=NC(=O)c1cccnc1,-2,1.1,10,0,-1,/
CCOC(=O)c1cn2c3c(c(F)c(F)c(F)c3c1=O)SC(N1CCCC1)=N2,?,?,?,?,?,8
CCOC(=O)C1=C(C)N=c2s/c(=C\c3ccncc3)c(=O)n2C1c1ccc2c(c1)OCO2 (stereo not drawn),-14,2,?,?,-8,35*
CCOc1cc(C(=O)NCc2nnc(SCC(=O)OC)n2C)cc(OCC)c1OCC,9,1,0,0,75*,2
COc1ccc2ccccc2c1C1CC(=O)N2CN(Cc3ccco3)CSC2=C1C#N (stereo not drawn),1,1.2,?,?,-3,5
SMILES,FPR binder,Jurkat autofluor,VLA-4 antagonist,VLA-4 agonist,FPRL1 ligand,LNCaP diff act
COc1ccc2nc(NC(=O)C3CCCN(S(=O)(=O)c4cccc5nonc45)C3)sc2c1 (stereo not drawn),0,2.6*,?,?,11,4
COc1ccc(N2CCN(C(=O)C3CCCN(S(=O)(=O)c4cccc5cccnc45)C3)CC2)cc1 (stereo not drawn),-11,1,7,1,2,11
CCCCNC(=O)c1cn(C)c2ccc(S(=O)(=O)N3CCOCC3)cc2c1=O,-5,1.1,4,-3,-6,9
COc1ccc(-c2cn3cccnc3n2)cc1NC(=O)C1CCCC1,2,1.1,-4,-4,74*,13
S=c1[nH]nc(C23CC4CC(CC(C4)C2)C3)n1Cc1ccco1,6,1,-15,-2,-1,13
Cc1oc(-c2ccc(Cl)cc2)nc1CN1CCCC(C(=O)N2CCc3ccccc32)C1 (stereo not drawn),3,1.1,59*,-10,-3,5
CCOC(=O)c1cnc2nc(C)[nH]n2c1=O,0,1.1,-20,7,0,2
COc1ccc(C)cc1NC(=O)C1CCCCC1C(=O)O (stereo not drawn),32*,/,/,/,26,/
COCCN1C(=O)C(O)=C(C(=O)c2ccco2)C1c1cccc(Oc2ccccc2)c1 (stereo not drawn),72*,/,/,/,-5,/
CCOC(=O)CSc1nnc(CNC(=O)c2ccc(OC)c(OC)c2)n1C,0,1,-12,-3,1,12
COc1cccc(NS(=O)(=O)c2ccc(Br)s2)c1,?,2.9*,?,?,?,12
COc1cc(NC(=O)c2cc(C)on2)cc(OC)c1OC,2,0.91,5,3,9,5
COc1cc(C2C(C(=O)c3cccs3)=C(O)C(=O)N2Cc2ccco2)cc(OC)c1OC (stereo not drawn),83*,/,/,/,27,/
COc1ccc(-c2cc(C#N)nc(N3CCN(c4ccccc4)CC3)n2)cc1,-3,/,/,/,1,/
CC1CCCCN1CCNC(=O)c1ccc2c(=O)n(CCc3ccccc3)c(=O)[nH]c2c1 (stereo not drawn),-3,1.1,-6,2,-6,48*
Cc1noc(C)c1S(=O)(=O)Nc1ccc(C(=O)NC2CCCCC2)cc1,-4,3*,?,?,-26,4
COc1ccc(OC)c(NC(=O)[C@H]2CC=CC[C@H]2C(=O)O)c1,3,0.9,-2,2,3,12
Cc1cc2c(c(Sc3ccccc3)n1)C(=O)OC2,-5,1,-13,2,0,3
COC(=O)Cc1cc(=O)n2[nH]c(C)c(-c3ccccc3)c2n1,5,/,/,/,2,/
COC(=O)c1ccc2c(c1)NC(=O)C(N1CCCCC1)S2 (stereo not drawn),-1,1.1,?,?,-2,7
CCCCS(=O)(=O)NC1=NCN(C2CCN(Cc3ccccc3)CC2)CN1,-3,1.1,-8,1,-8,6
COc1ccc(OC)c(C2/C(=C(/O)c3ccccc3)C(=O)C(=O)N2Cc2ccco2)c1 (stereo not drawn),92*,/,/,/,-15,/
COc1cccc(N2CCN(c3ncnc4c3[nH]c3ccc(F)cc34)CC2C)c1 (stereo not drawn),-1,1.1,95*,-36,4,3
